Many of the other results were omitted from the sample, so hits are more common in it than they were.
FECH block: inhibitors of human ferrochelatase, primary screen, biochemical, purified FECH, Ni-mesoporphyrin absorbance. Ferrochelatase, mitochondrial (Homo sapiens), P22830. Ni-mesoporphyrin absorbance 550 nm. calls only at 10 µM (by protocol). actives 3.3% (n = 20,000). AID 1671448, 2021;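 active = enzyme reaction rate more than 3 SD below the solvent-only control wells on the same plate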;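 also: lower slope than DMSO wells means FECH inhibition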
Target sequence (P22830 whole entry, looked up): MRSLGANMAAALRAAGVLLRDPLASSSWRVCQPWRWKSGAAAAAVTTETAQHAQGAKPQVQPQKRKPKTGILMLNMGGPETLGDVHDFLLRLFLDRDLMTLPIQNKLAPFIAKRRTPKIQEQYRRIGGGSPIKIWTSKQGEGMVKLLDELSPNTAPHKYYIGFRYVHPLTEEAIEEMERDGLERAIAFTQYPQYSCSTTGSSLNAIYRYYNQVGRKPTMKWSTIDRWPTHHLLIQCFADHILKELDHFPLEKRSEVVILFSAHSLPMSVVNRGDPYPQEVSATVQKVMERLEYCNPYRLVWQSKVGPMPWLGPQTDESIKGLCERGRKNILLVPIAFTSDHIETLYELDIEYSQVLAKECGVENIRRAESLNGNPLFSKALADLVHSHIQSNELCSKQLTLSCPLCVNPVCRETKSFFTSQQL
Starred values were filed as active, the others as inactive.

How did COc1ccc(S(N)(=O)=O)cc1-c1noc(C(C)(C)C)n1 do in these assays?
FECH block: inactive

Results for O=c1cc(CN2CCN(CCO)CC2)nc2nc(NCc3ccc(Cl)cc3)[nH]n12 ?
FECH block: inactive

Results for CCOc1ccc(C(=O)Nc2cc(C)nn2-c2ncnc3c2cnn3-c2ccc(C)cc2C)cc1 ?
FECH block: inactive

How did Cc1ccc(C(C(=O)NCc2ccc(-c3noc(C)n3)cc2)N(C)C)cc1 (stereo not given) do in these assays?
FECH block: inactive

What do the screens show for `CCOC(=O)c1ccccc1NC(=O)NCCn1c(-c2ccncc2)nc2cccnc21`?
FECH block: active

How did O=C(O)c1cc(NS(=O)(=O)c2ccc(C3CCCCC3)cc2)cnc1N1CCOCC1 do in these assays?
FECH block: inactive

Results for CCCCc1cn(C2CCN(C(=O)C3CC(=O)N(C(C)(C)C)C3)CC2)nn1 (stereo not given) ?
FECH block: inactive

Results for CCc1ccc2c(c1)-c1ccccc1S(=O)(=O)N2CC(=O)NCCN1CCOCC1 ?
FECH block: inactive

How did O=C(c1csc(S(=O)(=O)NCc2ccc3c(c2)OCO3)c1)N1CCCC1 do in these assays?
FECH block: inactive

How did NS(=O)(=O)c1ccc(C(=O)N2CCCC(N3CCc4ccccc4C3)C2)cc1 (stereo not given) do in these assays?
FECH block: inactive

How did Cc1ccc(OCc2cc(=O)n3oc(C)cc3n2)c(NC(=O)C(C)C)c1 do in these assays?
FECH block: inactive

What do the screens show for `CC(=O)c1ccc(N2CCN(S(=O)(=O)c3cc(C(=O)N4CCCCC4)cs3)CC2)cc1`?
FECH block: inactive

How did O=C(CN1CCN(Cc2ccc(F)cc2Cl)S1(=O)=O)NCc1ccccc1 do in these assays?
FECH block: active

What do the screens show for `COc1ccccc1Cn1c(CNS(=O)(=O)c2ccc(C(C)(C)C)cc2)nc2cccnc21`?
FECH block: active

How did CCCC(C(=O)NCc1ccc2c(c1)OCO2)N1Cc2ccccc2C1=O (stereo not given) do in these assays?
FECH block: inactive

How did O=C(CC1CCN(S(=O)(=O)c2ccccc2)CC1)NCCCN1CCCC1 do in these assays?
FECH block: inactive

Results for Cc1ccccc1C(=O)N1CCc2c(c(C(=O)NCc3ccccc3)nn2C)C1 ?
FECH block: inactive

What do the screens show for `CCN(CC)CCCNC(=O)C1CCN(c2ccc(-c3ccccc3)nn2)CC1`?
FECH block: inactive

Results for Cc1cc(C)c(CN2CCN(CC(=O)Nc3ccc4c(c3)OCCO4)S2(=O)=O)c(C)c1 ?
FECH block: inactive

How did COc1ccc(OC)c(Nc2nc(NCc3ccccc3Cl)nc3c2cnn3-c2ccccc2)c1 do in these assays?
FECH block: active

How did COc1ccc(CC(=O)NC(C2=CCCN(C)C2)C(C)C)cc1 (stereo not given) do in these assays?
FECH block: inactive

How did COc1ccc(Cl)cc1S(=O)(=O)NCc1nc2cccnc2n1C do in these assays?
FECH block: inactive

How did O=C(c1cccs1)N1CC[C@@H](c2ccc3ccccc3c2)[C@H](O)C1 do in these assays?
FECH block: active

How did Cc1cc(Sc2ccc(NC(=O)Nc3ccccc3F)cc2)n2ncnc2n1 do in these assays?
FECH block: inactive

What do the screens show for `O=C1NCCN(Cc2cnc(-c3ccccn3)nc2)C1c1ccc(F)cc1` (stereo not given)?
FECH block: inactive

How did COC(=O)[C@@H]1C[C@@H](NC(=O)c2cc3cc(Cl)ccc3oc2=O)CN1C do in these assays?
FECH block: inactive

How did CCc1ccc(N2C(=O)N(Cc3cc(F)cc(F)c3)c3ccccc3S2(=O)=O)cc1 do in these assays?
FECH block: active

Results for NS(=O)(=O)c1ccc(CCNC(=O)CCn2cnc3c([nH]c4ccc(F)cc43)c2=O)cc1 ?
FECH block: inactive

How did CC(=O)c1ccc(NC(=O)c2nc3ccccc3n(C)c2=O)cc1 do in these assays?
FECH block: inactive

How did CC(=O)c1cc(C(=O)NC2CC(=O)N(C3CCCCCC3)C2)[nH]n1 (stereo not given) do in these assays?
FECH block: inactive

How did O=C(O)c1cc(NS(=O)(=O)c2ccc(F)c(F)c2)cnc1N1CCCCCC1 do in these assays?
FECH block: inactive

How did CCc1nc(OCC(=O)NCc2ccccn2)c2c(-c3ccc(F)cc3)noc2n1 do in these assays?
FECH block: inactive

Results for NS(=O)(=O)c1ccc(CCNC(=O)CCCN2C(=O)c3cccnc3Sc3ccccc32)cc1 ?
FECH block: inactive

How did CCCc1[nH]ncc1C(=O)N1CCOC(CCCC(C)C)C1 (stereo not given) do in these assays?
FECH block: inactive

Results for CCCc1cc(=O)n2[nH]c(CNc3ccc(Br)cc3)nc2n1 ?
FECH block: active

How did CCCC(=O)N1CCC(N2CCC(c3ccncc3)CC2)CC1 do in these assays?
FECH block: inactive

How did COCc1cc(CN(C)c2ncnc3[nH]ccc23)[nH]n1 do in these assays?
FECH block: inactive

What do the screens show for `O=c1c(NCCCc2ccccc2)c(-c2ccc3c(c2)CCCC3)c1=O`?
FECH block: inactive

What do the screens show for `CCc1ccc(S(=O)(=O)Nc2cnc(N3CCCCCC3)c(C(=O)O)c2)cc1`?
FECH block: inactive

How did Cc1cc(C)n2nc(CN(C(=O)c3ccc(C(C)(C)C)cc3)c3ccc(Cl)cc3)nc2n1 do in these assays?
FECH block: inactive

How did Cc1ccc(-c2ncc3c(=O)n(Cc4ccc(F)cc4Cl)c(=O)n(C)c3n2)cc1 do in these assays?
FECH block: inactive

What do the screens show for `CCCc1c(C)nc2ncnn2c1Sc1ccc(NC(=O)Cc2ccc(OC)cc2)cc1`?
FECH block: inactive

What do the screens show for `O=C1CN(Cc2ccccc2)S(=O)(=O)c2ccccc2N1Cc1ccccc1F`?
FECH block: active

Results for COc1ccccc1NCc1cc(=O)n2[nH]c(-c3ccccc3C)nc2n1 ?
FECH block: inactive

Results for O=C(CSc1cc(N2CCCCC2)ncn1)Nc1ccc2c(c1)OCCO2 ?
FECH block: inactive

Results for Cc1ccc(NC(=O)CN2CCCN(Cc3cccc(C)c3)S2(=O)=O)cc1 ?
FECH block: active

Results for COc1ccccc1C(=O)N(Cc1nc2nc(C)cc(C)n2n1)c1cccc(Cl)c1 ?
FECH block: inactive

Results for COc1ccccc1CNc1nc2nc(CNc3cccc(C(F)(F)F)c3)cc(=O)n2[nH]1 ?
FECH block: inactive

What do the screens show for `CC(=O)NCCc1cn(-c2ccc3c(c2)CCCN3C(C)=O)cn1`?
FECH block: inactive

What do the screens show for `CCOc1ccc(-c2nc(CSc3nc(C(F)(F)F)cc(=O)[nH]3)c(C)o2)cc1`?
FECH block: inactive

Results for Cc1ccc(CNC(=O)c2nc[nH]c2C(=O)NCc2ccccn2)o1 ?
FECH block: active

Results for O=C(O)C1(CCOc2ccccc2)CCCN(c2cnc3ccccc3n2)C1 (stereo not given) ?
FECH block: inactive

What do the screens show for `O=C(Nc1nc2n(n1)C(c1c(F)cccc1Cl)C=C(c1ccccc1)N2)c1ccccc1` (stereo not given)?
FECH block: active

Results for CCN(CC)S(=O)(=O)N1CCC(C(=O)Nc2ccc3nc(CCc4ccccc4)[nH]c3c2)CC1 ?
FECH block: active

How did Cc1ccc(NC(=O)C2CCN(S(=O)(=O)c3cc4c(cc3C)NC(=O)CO4)CC2)nc1 do in these assays?
FECH block: active

Results for Cc1nc2nc(-c3ccccc3)nn2c(Sc2ccccc2NC(=O)c2c(F)cccc2F)c1C ?
FECH block: inactive

Screening data from PubChem.
